Source: the supplement of paper PMC11732987, “Enantioselective OTUD7B fragment discovery through chemoproteomics screening and high-throughput optimisation” (Communications Chemistry, 2025)

Tests used:
Assay in all cases: log2 ratio of Biotin-Ahx-Ub-VS probe labelling (fragment/DMSO); higher = less target engagement (more negative = stronger competition), active = hit call of the paper (q ≤ 0.05, log2 ratio ≤ -1)
Settings in all cases: compound concentration: 200 uM; treatment time: 3 h
[1] = target: USP9X (UniProt Q93008)
USP9X, sequence (Q93008 whole entry, the tested form may be a part): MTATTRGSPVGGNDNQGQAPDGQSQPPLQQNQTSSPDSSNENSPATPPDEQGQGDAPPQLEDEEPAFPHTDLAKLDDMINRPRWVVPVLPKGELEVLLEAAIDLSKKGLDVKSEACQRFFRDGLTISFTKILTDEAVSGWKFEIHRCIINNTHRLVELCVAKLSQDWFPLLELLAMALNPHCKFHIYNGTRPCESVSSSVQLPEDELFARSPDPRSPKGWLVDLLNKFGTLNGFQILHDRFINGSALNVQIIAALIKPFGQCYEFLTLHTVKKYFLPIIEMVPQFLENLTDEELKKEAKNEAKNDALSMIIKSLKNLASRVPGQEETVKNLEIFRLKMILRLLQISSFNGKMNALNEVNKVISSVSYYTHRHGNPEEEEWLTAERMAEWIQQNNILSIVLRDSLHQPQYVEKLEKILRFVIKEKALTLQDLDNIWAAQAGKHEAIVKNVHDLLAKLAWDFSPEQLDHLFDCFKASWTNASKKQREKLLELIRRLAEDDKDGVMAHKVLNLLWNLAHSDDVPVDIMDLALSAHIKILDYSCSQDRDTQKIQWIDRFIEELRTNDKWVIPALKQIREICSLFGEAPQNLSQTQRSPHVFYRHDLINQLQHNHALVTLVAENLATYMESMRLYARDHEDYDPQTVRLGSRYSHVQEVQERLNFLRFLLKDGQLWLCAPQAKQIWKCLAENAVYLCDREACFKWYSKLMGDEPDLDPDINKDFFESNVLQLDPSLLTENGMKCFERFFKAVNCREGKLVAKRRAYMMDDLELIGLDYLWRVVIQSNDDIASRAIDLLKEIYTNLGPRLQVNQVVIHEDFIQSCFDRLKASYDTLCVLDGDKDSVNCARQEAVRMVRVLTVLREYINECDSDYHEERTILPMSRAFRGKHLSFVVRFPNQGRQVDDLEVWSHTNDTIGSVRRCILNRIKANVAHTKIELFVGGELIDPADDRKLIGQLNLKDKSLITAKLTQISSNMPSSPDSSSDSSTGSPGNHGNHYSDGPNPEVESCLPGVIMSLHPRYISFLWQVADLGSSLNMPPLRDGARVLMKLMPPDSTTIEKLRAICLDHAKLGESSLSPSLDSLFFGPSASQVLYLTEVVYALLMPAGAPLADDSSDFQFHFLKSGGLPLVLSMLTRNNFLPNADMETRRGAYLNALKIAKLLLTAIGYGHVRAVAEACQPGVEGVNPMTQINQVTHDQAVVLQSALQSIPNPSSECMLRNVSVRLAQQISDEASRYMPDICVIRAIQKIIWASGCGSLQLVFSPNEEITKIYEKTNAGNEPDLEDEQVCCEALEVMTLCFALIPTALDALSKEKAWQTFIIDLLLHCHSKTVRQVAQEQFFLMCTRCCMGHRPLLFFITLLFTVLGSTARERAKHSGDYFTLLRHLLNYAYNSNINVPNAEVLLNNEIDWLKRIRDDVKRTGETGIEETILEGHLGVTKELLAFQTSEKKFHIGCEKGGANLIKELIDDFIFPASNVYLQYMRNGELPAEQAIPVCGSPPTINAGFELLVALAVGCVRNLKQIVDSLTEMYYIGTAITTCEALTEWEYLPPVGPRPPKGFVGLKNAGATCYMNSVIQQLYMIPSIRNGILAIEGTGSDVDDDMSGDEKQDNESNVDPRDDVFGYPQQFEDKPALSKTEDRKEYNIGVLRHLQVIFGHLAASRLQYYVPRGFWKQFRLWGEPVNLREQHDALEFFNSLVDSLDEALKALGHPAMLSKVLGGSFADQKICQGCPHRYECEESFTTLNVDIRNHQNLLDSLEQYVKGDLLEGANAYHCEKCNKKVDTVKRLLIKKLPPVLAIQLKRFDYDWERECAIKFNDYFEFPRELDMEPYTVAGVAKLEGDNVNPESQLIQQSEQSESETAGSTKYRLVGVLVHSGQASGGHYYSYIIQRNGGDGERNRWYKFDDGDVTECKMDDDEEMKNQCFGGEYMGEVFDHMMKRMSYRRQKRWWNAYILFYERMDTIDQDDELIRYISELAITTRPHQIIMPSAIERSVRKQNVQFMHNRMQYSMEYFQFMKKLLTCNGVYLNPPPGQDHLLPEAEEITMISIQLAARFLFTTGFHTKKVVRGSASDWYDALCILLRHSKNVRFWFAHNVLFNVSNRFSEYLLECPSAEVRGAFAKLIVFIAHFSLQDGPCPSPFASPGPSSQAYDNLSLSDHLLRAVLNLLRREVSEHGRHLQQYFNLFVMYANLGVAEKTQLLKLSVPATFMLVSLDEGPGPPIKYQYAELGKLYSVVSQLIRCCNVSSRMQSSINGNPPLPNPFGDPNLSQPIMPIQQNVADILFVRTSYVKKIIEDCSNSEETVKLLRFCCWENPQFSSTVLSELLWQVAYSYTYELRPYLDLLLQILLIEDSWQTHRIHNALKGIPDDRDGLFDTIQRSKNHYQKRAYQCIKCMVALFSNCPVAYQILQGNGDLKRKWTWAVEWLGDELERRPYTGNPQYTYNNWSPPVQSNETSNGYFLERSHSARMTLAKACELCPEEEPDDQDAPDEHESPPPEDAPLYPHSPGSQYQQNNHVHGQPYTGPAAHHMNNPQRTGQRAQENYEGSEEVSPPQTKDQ
Method in brief: (§1)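 Using Biotin-Ahx-Ub-VS at 0.5 µM final for 1 h, DUBs were labelled in HEK293T lysate (495 µg per sample) that had first been treated in triplicate with fragment at 200 µM or vehicle for 3 h. NeutrAvidin enrichment, LysC and trypsin digestion and diaPASEF LC-MS/MS followed. Spectronaut label-free quantities were global-median-normalised. Values are average log2 fragment/vehicle ratios by unpaired t-test, using proteins with ≥2 unique peptides.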

[2] = target: UniProt O00487
Method in brief: as §1

[3] = target: UniProt O00507
UniProt O00507, sequence (O00507 whole entry): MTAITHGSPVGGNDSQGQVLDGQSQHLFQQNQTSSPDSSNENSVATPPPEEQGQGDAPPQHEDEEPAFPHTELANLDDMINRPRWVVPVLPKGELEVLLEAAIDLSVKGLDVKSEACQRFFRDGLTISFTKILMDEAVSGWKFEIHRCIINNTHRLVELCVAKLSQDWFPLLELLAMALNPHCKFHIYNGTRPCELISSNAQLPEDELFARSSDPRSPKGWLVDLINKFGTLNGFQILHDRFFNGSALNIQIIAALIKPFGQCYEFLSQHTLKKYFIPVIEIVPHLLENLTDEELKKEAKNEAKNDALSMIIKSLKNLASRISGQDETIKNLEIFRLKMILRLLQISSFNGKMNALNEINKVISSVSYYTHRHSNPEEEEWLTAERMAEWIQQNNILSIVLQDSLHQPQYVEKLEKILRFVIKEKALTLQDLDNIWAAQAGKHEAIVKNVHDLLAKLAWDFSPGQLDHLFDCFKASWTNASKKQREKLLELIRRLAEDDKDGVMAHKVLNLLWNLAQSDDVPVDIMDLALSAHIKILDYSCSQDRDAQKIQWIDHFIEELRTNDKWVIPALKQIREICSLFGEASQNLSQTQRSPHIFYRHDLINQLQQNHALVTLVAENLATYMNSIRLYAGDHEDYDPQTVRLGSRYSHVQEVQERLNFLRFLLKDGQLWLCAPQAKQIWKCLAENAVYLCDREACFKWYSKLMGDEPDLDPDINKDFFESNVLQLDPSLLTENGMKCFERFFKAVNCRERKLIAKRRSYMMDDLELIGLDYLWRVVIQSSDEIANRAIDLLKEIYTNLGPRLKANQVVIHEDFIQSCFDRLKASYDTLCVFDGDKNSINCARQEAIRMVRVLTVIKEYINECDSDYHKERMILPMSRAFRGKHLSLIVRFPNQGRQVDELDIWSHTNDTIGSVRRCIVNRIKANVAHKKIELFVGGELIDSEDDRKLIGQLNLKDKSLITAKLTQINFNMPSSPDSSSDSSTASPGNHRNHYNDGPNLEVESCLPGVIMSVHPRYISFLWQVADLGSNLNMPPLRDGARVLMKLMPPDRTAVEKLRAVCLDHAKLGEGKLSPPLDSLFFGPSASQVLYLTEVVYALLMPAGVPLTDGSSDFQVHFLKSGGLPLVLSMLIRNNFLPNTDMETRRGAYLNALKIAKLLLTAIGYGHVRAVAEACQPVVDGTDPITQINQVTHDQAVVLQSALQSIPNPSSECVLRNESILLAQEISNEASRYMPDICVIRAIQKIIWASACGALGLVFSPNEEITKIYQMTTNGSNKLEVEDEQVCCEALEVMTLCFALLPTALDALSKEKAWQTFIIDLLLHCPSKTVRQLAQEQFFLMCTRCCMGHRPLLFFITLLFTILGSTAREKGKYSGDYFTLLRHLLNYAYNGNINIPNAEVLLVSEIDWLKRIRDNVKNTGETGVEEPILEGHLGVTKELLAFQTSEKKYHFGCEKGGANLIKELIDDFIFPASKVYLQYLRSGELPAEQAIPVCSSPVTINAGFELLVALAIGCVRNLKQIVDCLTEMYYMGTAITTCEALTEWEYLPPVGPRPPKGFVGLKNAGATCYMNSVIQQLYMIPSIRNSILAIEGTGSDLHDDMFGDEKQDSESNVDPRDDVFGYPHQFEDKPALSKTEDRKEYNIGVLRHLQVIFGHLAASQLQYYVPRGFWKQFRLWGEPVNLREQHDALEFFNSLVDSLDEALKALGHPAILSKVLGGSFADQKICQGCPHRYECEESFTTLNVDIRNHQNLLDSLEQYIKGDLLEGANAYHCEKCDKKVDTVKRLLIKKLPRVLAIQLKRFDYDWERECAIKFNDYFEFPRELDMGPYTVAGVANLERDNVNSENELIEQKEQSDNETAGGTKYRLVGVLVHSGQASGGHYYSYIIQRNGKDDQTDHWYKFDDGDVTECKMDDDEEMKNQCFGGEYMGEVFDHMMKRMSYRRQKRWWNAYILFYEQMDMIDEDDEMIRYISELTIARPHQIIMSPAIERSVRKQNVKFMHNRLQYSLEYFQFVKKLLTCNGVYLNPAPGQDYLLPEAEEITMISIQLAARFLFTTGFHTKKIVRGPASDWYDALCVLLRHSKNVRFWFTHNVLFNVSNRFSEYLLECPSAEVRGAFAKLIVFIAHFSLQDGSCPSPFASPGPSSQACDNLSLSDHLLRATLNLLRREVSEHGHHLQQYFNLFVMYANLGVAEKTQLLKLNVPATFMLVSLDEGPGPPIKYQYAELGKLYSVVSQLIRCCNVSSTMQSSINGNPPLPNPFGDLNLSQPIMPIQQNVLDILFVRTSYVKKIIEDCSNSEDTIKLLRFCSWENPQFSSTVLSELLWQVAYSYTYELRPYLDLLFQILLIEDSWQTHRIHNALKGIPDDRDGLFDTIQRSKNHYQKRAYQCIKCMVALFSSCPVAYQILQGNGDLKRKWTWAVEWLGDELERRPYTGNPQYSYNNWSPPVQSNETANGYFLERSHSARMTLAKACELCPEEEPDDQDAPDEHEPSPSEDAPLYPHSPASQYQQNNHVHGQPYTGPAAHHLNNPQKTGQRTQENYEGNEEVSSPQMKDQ
Method in brief: as §1

[4] = target: UniProt P51784
Method in brief: as §1

[5] = target: T1, UniProt Q5T2D3
T1 sequence (whole entry): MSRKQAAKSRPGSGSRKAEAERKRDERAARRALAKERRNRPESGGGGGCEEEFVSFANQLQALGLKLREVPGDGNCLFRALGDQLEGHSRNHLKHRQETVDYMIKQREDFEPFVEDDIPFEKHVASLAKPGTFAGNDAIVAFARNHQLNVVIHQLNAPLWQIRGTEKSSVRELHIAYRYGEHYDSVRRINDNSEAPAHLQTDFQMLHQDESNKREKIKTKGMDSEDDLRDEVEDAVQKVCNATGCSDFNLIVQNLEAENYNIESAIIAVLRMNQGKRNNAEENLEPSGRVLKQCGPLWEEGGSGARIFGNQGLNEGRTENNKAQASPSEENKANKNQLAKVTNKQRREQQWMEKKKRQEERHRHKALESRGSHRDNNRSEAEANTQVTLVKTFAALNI
Method in brief: as §1

[6] = target: T2, UniProt Q8TE49
T2 sequence (whole entry): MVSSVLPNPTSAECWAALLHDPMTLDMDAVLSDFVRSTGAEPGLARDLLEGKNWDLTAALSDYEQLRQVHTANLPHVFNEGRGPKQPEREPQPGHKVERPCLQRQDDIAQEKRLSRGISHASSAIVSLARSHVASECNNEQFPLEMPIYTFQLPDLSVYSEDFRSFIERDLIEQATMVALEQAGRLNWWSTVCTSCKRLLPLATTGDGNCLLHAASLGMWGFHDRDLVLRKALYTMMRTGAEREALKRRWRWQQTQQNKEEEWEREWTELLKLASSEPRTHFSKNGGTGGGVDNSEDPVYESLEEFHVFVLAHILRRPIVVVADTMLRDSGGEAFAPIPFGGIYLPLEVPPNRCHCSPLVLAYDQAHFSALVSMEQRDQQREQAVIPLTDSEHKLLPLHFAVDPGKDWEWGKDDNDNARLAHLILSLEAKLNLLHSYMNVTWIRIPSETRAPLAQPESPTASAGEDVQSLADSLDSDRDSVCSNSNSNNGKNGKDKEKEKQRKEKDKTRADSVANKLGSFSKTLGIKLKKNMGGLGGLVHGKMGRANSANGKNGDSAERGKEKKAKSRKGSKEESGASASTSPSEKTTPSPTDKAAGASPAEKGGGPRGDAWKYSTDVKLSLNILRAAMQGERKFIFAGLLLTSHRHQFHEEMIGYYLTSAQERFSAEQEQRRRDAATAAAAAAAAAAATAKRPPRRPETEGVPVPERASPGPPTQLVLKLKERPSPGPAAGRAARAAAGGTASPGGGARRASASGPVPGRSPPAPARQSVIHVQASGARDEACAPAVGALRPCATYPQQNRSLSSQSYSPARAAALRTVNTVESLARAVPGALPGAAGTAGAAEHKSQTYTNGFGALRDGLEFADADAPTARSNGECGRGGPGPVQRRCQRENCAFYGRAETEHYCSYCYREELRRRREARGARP
Method in brief: as §1

[7] = target: T3, UniProt Q9P2H5
T3 sequence (whole entry): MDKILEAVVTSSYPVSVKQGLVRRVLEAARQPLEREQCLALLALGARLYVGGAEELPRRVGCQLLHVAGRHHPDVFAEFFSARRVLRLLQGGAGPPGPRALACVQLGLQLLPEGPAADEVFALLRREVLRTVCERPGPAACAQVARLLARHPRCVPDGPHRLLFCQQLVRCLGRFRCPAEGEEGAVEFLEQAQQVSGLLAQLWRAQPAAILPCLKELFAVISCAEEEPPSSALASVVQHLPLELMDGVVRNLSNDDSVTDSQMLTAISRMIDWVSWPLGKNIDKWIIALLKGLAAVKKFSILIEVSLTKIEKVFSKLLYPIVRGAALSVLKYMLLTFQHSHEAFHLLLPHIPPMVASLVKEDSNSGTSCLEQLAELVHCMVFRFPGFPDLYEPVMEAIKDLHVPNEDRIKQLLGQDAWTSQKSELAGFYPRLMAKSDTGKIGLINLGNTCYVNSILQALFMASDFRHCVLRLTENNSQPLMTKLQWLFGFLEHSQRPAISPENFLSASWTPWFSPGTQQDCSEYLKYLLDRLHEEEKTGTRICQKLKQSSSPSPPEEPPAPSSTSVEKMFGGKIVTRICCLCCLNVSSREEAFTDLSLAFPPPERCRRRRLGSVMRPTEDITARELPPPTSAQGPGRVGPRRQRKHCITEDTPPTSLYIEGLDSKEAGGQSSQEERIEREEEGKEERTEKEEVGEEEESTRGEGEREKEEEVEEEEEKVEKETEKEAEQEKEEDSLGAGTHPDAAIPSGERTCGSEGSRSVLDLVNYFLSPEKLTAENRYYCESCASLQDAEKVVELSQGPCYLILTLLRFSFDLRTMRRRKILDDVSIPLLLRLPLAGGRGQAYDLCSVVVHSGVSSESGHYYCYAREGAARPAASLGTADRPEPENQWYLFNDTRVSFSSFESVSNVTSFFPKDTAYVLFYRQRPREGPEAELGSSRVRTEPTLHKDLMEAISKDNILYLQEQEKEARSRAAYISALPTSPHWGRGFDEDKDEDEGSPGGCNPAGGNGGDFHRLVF
Method in brief: as §1

[8] = target: T4, UniProt Q9UGI0
T4 sequence (whole entry): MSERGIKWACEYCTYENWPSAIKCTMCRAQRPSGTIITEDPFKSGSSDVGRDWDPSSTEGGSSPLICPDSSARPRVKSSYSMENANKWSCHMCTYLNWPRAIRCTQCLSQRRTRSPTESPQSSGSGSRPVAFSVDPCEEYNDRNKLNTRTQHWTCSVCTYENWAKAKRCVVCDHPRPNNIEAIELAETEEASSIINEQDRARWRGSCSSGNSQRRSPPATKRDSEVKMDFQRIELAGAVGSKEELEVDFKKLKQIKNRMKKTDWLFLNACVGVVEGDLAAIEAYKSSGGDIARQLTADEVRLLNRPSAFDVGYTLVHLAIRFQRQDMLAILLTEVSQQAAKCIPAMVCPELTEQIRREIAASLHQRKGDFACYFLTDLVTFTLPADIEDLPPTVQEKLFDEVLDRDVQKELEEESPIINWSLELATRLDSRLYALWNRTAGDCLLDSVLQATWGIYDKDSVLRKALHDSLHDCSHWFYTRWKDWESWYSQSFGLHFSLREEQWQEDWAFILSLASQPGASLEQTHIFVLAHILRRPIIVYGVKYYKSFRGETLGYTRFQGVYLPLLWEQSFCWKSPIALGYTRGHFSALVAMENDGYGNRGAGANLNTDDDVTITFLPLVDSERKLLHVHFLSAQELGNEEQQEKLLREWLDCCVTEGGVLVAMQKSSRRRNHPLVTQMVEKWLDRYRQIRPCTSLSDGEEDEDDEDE
Method in brief: as §1

[9] = target: T5, YOD1 (UniProt Q5VVQ6)
T5 sequence (whole entry): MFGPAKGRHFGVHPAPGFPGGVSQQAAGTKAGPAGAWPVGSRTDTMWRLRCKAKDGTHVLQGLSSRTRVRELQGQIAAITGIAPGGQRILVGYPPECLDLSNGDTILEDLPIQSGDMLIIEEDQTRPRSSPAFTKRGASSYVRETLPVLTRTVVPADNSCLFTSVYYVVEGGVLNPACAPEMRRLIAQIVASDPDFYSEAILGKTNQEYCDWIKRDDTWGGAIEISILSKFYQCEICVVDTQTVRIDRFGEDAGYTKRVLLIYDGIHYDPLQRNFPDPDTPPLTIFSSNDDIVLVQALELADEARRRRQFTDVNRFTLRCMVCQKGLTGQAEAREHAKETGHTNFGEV
Method in brief: as §1

Measured: log2 ratio of Biotin-Ahx-Ub-VS probe labelling

O=C(CCl)N1CCC(O)(Cc2ccc(F)cc2)C1 (centres undefined)
inactive: [1] 0.0751 | [2] -0.0616 | [3] -0.253 | [4] 0.313 | [5] -0.16 | [6] -0.0913 | [7] 0.0413 | [8] -0.196 | [9] 0.2
